Reference: PubChem BioAssay (EPA / NIEHS)
Some compounds were tested as several samples or in several runs, with calls that do not always agree. Active and inactive are the calls of the source. Rule for the calls: active = hit-call score of the fitted dose curve at least 0.9, where 1 is the maximum; inactive = score below 0.9.

molecular target: Hepatocyte nuclear factor 3-beta (Homo sapiens) (UniProt Q9Y261); experiment: ATG_FoxA2_CIS: Attagene CIS-FACTORIAL HepG2 Assay for human Forkhead box A2 (FOXA2) (AID 2282942); settings: HepG2 cis-reporter transcription factor activity, 24 h; actives raise or lower the signal
Sequence (Q9Y261 whole entry, looked up): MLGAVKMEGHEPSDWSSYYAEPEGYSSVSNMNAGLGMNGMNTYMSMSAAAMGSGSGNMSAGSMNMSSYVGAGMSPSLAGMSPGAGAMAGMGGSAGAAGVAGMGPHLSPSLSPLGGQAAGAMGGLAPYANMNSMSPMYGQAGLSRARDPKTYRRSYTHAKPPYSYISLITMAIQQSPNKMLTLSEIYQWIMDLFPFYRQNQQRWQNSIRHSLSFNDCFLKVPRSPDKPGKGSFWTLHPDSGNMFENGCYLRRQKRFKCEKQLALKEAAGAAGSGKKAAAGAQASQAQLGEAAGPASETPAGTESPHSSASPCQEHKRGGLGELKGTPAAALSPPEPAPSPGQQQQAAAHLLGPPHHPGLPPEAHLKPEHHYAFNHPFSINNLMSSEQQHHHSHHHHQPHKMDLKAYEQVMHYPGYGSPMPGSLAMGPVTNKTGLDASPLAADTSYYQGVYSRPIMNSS
Description: ATG_CIS is a cell-based, multiplexed-readout assay that uses HepG2, a human liver cell line, with measurements taken at 24 hours after chemical dosing in a 24-well plate.ATG_FoxA2_CIS is one of 52 assay component(s) measured or calculated from the ATG_CIS assay. It is designed to make measurements of mRNA induction, a form of inducible reporter, as detected with fluorescence intensity signals by Reverse transcription polymerase chain reaction (RT-PCR) and Capillary electrophoresis technology.Data from the assay component ATG_FoxA2_CIS was analyzed into 1 assay endpoint. This assay endpoint, ATG_FoxA2_CIS, was analyzed with bidirectional fitting relative to DMSO as the negative control and baseline of activity. Using a type of inducible reporter, measures of mRNA for gain or loss-of-signal activity can be used to understand the reporter gene at the transcription factor-level as they relate to the gene FOXA2. Furthermore, this assay endpoint can be referred to as a primary readout, because this assay has produced multiple assay endpoints where this one serves a reporter gene function. To generalize the intended target to other relatable targets, this assay endpoint is annotated to the dna binding intended target family, where the subfamily is forkhead box protein.
Human liver HepG2 cells are transiently transfected with multiple reporter transcription units (MRTUs) in 6-well plates using FuGene 6 reagent (Roche; 3 ml FuGene/1 mg DNA). The MRTU constructs are regulated by a cis-regulating element (promoter). […] A major difference between the CIS and TRANS system is that in CIS activities of endogenous TFs are measured, whereas the TRANS assay evaluates changes in activities of exogenous, chimeric NR-Gal4 proteins. […] At the end of 24 hour incubation, total RNA was isolated using TriZol reagent (Invitrogen). The isolated RNA is then reverse-transcribed using oligo(dT) primer and Mo-MLV reverse transcriptase (Invitrogen) with DNAse I (Ambion) treatment for 30 min. The one-tenth of the produced cDNA was amplified by PCR using Taq DNA polymerase (Invitrogen) and two reporter sequence-specific primers. The PCR products were fluorescently labeled by primer extension with 6-arboxyfluorescein (6-FAM) 5'-labeled reporter sequence-specific primer (2 min at 95 C, 20 s at 68 C and 10 min at 72 C) and these products were digested with 5U of HpaI (New England Biolabs) for 2h at 37 C. The fragments were purified using Qiaquick PCR columns (Qiagen), analyzed on an ABI 3130xL genetic analyzer (Applied Biosystems) with peak positions identified by using a set of X-rhodamine (ROX)-labeled MapMarker1000 molecular weight standards (BioVentures). The raw capillary electrophoresis data was processed using Attagraph software (Attagene).

Structure (SMILES) | outcome | AC50
CCCCCCC(C)OC(=O)COc1nc(F)c(Cl)c(N)c1Cl (stereo not given) | inactive | 
C#C[C@]1(O)CC[C@H]2[C@@H]3CCC4=CC(=O)CC[C@@H]4[C@H]3CC[C@@]21CC | inactive | 
O=C(O)c1ccccc1 | inactive | 
COC(=O)c1ccccc1S(=O)(=O)NC(=O)Nc1nc(OC(F)F)cc(OC(F)F)n1 | inactive | 
CCOC(=O)[C@H](C)Oc1ccc(Oc2nc3ccc(Cl)cc3o2)cc1 | inactive | 
CCOC(=O)C(C)Oc1ccc(Oc2nc3ccc(Cl)cc3o2)cc1 (stereo not given) | inactive | 
CCCOC(=O)NCCCN(C)C | inactive | 
CCOC(=O)C(C)Oc1ccc(Oc2cnc3cc(Cl)ccc3n2)cc1 (stereo not given) | inactive | 
CCCCC(CC)COC(=O)c1ccccc1C(=O)O (stereo not given) | inactive | 
CC(C)CCCCCCc1ccc(O)cc1 | inactive | 21.8 µM (active)
C[C@]12CC[C@@H]3c4ccc(O)cc4C[C@@H](CCCCCCCCCS(=O)CCCC(F)(F)C(F)(F)F)[C@H]3[C@@H]1CC[C@@H]2O (stereo not given in full) | inactive | 
CCCOC(=O)c1ccc(C(=O)OCCC)nc1 | inactive | 
Oc1ccc(C(c2ccc(O)cc2)C(Cl)(Cl)Cl)cc1 | inactive | 
COCCO | inactive | 
CCNc1nc(N)nc(Cl)n1 | inactive | 
CC1(C)C(C=C(Cl)Cl)C1C(=O)OCc1cccc(Oc2ccccc2)c1 (stereo not given) | inactive | 
CCN(Cc1c(F)cccc1Cl)c1c([N+](=O)[O-])cc(C(F)(F)F)cc1[N+](=O)[O-] | inactive | 
CC(C)(c1ccc(O)cc1)c1ccc(O)cc1 | inactive | 58.2 µM (active)
O=C(c1ccccc1)C1CCCCC1 | inactive | 

Structure (SMILES) | outcome | AC50
COC(=O)c1cccc(C)c1S(=O)(=O)NC(=O)Nc1nc(OCC(F)(F)F)nc(N(C)C)n1 | inactive | 
COC(=O)c1ccccc1C(=O)O | inactive | 
CC(C)(C)[C@@H](O)[C@@H](Cc1ccc(Cl)cc1)n1cncn1 | inactive | 
c1ccc2[nH]c(-c3cscn3)nc2c1 | inactive | 
CCCCCOC(=O)COc1cc(N2C(=O)C3=C(CCCC3)C2=O)c(F)cc1Cl | inactive | 
COc1c(Cl)ccc(Cl)c1C(=O)O | inactive | 
CCCCOC(=O)C(C)Oc1ccc(Oc2ccc(C(F)(F)F)cn2)cc1 (stereo not given) | inactive | 
CCC(C)OC(=O)N1CCCCC1CCO (stereo not given) | inactive | 
O=C(Nc1ccc([N+](=O)[O-])cc1Cl)c1cc(Cl)ccc1O | inactive | 
N#CSCSc1nc2ccccc2s1 | inactive | 
CSC(=O)c1cccc2nnsc12 | inactive | 
CCCCOCCOCCOCc1cc2c(cc1CCC)OCO2 | inactive | 
CCOC(=O)c1ccc(O)cc1 | inactive | 
N[C@@H](Cc1cc(I)c(Oc2ccc(O)c(I)c2)c(I)c1)C(=O)O | inactive | 1.32 µM (active)
CCOC(=O)COc1cc(-n2ncc(C(F)(F)F)c(C)c2=O)c(F)cc1Cl | inactive | 
OB(O)O | inactive | 
CC(=O)[C@H]1CC[C@H]2[C@@H]3CCC4=CC(=O)CC[C@]4(C)[C@H]3CC[C@]12C | inactive | 
O=C(c1ccc(O)cc1O)c1ccc(O)cc1O | inactive | 
